In the library only some 9% were active in any assay of this set; here they are far more common.
HPGD inh: HPGD (human) dehydrogenase inhibition | P15428 | purified HPGD, NADH fluorescence kinetic, PGE2 substrate | Potency, µM, for the others: at the highest dose activity change, negative = inhibition, usual class: inhibitors | 150,000 tested, 4.3% active; also: potency is read from the fitted curve at half-maximal effect
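20 nM HPGD preincubated 15 min at room temperature with compound in 50 mM Tris-HCl pH 8, 0.01% Tween 20. Started with 1 mM NAD+ and 30 uM prostaglandin E2; NADH fluorescence (360/450 nm) read 5 times over 30-s intervals, last minus first.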
IMPase cell inh: membrane-permeable compound that blocks inositol monophosphatase; CHO-M1 cells, IP1 accumulation, HTRF TR-FRET ratio; inhibition (IP1 accumulation), % at 46.1 µM; 120,000 tested, under 10 active; active = well fitted curve in the direction sought with a large enough effect in the signal ratio, not every such curve was filed as active; inconclusive = small, poorly fitted or top-dose-only effect, or a change in a side signal; inactive = no such curve, though single readings can be large or run the other way; the % refers to the signal ratio;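 also: cells stimulated with carbachol in lithium chloride buffer; plate controls were DMSO basal wells for no effect and reference inhibitor wells for full effect; higher means more IMPase inhibition seen as more IP1 and lower FRET ratio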
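CHO-M1 cells (CHO stably expressing M1 receptor), compound up to 46 uM final, stimulated with carbachol (50 uM as added) in buffer with 50mM LiCl, pH 7.4, 30 min at 37C. Cytosolic IP1 read by TR-FRET; AC50 from Hill fits.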
ALDH1A1 inh: inhibitors of human aldehyde dehydrogenase 1A1. Purified ALDH1A1, NADH fluorescence, propionaldehyde substrate. AID 1030. Potency, µM (series often up to 75.3 µM), for the others: at the top dose activity, negative = inhibition, hits mostly inhibitors. P00352. 220,000 tested, 7.3% active;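 also: potency is read from the fitted curve at half-maximal effect; plate controls were no enzyme wells and a reference inhibitor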
Target sequence (P00352 whole entry, looked up): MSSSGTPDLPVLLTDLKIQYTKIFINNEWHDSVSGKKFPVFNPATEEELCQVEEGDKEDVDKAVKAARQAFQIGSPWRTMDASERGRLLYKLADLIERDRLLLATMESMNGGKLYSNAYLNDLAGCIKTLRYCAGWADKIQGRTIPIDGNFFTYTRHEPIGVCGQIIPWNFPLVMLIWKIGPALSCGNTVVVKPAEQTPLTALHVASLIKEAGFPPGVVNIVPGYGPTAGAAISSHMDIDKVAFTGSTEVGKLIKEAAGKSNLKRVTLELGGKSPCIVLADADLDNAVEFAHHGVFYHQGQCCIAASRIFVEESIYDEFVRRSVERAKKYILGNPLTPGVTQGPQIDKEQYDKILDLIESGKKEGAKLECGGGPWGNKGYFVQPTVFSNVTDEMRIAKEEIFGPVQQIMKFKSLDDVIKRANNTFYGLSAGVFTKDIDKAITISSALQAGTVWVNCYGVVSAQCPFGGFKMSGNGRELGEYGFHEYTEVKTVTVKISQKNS
An asterisk follows results filed as active; ? = inconclusive; . = no result shown; ! = not active in a repeat; [ ] = remark or other dose. Unless noted, calls follow the shape of the dose curve; as a rule, active = well fitted inhibition curve with a large enough effect (not every such curve was filed as active); inconclusive = small, poorly fitted or top-dose-only effect, or another doubt; inactive = no such curve, though single readings can be large or run the other way. Unless noted, % is scaled to controls: 0 for no effect and ±100 for the full control effect.

SMILES	HPGD inh	IMPase cell inh	ALDH1A1 inh
Cc1ccc(CSc2nc3ccccc3cc2C=O)cc1	5µM*	4	?
CCCCCCCC/C=C\CCCCCCCC(=O)NC(C)C(=O)O (stereo not given)	-1%	.	0%
CCN(CC)C(=O)CSCc1cnn(-c2ccccc2)c1-n1cccc1	-12%	8	28µM*
O=C1c2cccc(O)c2C(=O)c2c(O)cccc21	35µM*!	.	?
CCOC(=O)C(=O)Nc1nnc(C2CCCCC2)s1	16µM*	0	32µM*
O=C(CSCc1ccccc1)NCc1ccc2c(c1)OCO2	20µM*	2	?
COC1(c2ccccc2)NC(=S)NN=C1c1ccccc1 (stereo not given)	-7%	-11	0.89µM*
O=C(CN1C(=O)C(=O)N(Cc2ccco2)C1=O)NC1CCCCC1	.	.	-14%
O=c1[nH]ccc2c(O)cccc12	?	-1	?
CCc1nnc(NC(=O)CSc2nnc(CNc3ccc(F)cc3)n2C2CCCCC2)s1	-9%	-9	10µM*
CCN1CCCC1CN(Cc1cc2ccc(C)cc2[nH]c1=O)C(=S)Nc1cccc(OC)c1 (stereo not given)	-14%	-1	-15%
CCOc1ccc(S(=O)(=O)NCCCN2CCCC2=O)cc1	.	.	-10%
CN1CCN(CCCC(=O)c2ccc(C3CCCC3)cc2)CC1	-7%	.	?
O=C(NNC1CC(=O)N(c2cccc(Cl)c2)C1=O)c1cccs1 (stereo not given)	-6%	.	?
CCOc1ccc(/C=N/NC(=S)NC2CC3C=CC2C3)cc1 (stereo not given)	.	.	-3%
CCCCC(C)(C)[C@H](O)/C=C/[C@H]1[C@H](O)CC(=O)[C@@H]1C/C=C\CCCC(=O)O	-4%	.	-12%
O=C(CSc1nnc(-c2ccccn2)n1Cc1ccco1)c1ccccc1	-29%	?	-10%
COc1ccc(-c2c3c(=O)n(C)c(=O)n(C)c3c3c(-c4cccc(C)c4)nc4ccccc4n23)cc1	.	-3	.
O=C(N/N=C/c1ccc(Cl)cc1Cl)C1CCN(c2ncc(C(F)(F)F)cc2Cl)CC1	-22%	2	3.5µM*
O=S(=O)(c1ccccc1)c1nc(-c2cccs2)oc1N1CCCCC1	.	1	.
COc1ccccc1/C=C(/CC(=O)NCc1ccc2c(c1)OCO2)c1nc2ccccc2s1	-13%	.	1.4µM*
Cc1csc2nc(CNC(=O)C3CCCCC3)cn12	16µM*	-4	3%
CC(=O)/C(=N/Nc1ccccc1)N1CCOCC1	-20%	6	-4%
O=C(C1CCCCN1S(=O)(=O)c1ccccc1)N1CCN(C(c2ccccc2)c2ccccc2)CC1 (stereo not given)	-27%	?	-9%
O=C(NNC(=S)NC(=O)c1sc2ccccc2c1Cl)c1ccc(Cl)cc1	-24%	-5	28µM*
SMILES	HPGD inh	IMPase cell inh	ALDH1A1 inh
O=C(CSc1cccs1)Nc1ccc2ccccc2c1	28µM*	10	?
CCN(CC)S(=O)(=O)c1ccc(Oc2ccc(S(=O)(=O)N(CC)CC)cc2)cc1	-4%	2	-8%
Cc1ccc(S(=O)(=O)CCC(=O)OCC(=O)c2ccc(C)c(C)c2)cc1	-2%	.	?
CCOC(=O)c1ccccc1NC(=O)c1ccccc1SC	-11%	12	14µM*
CCOc1ccccc1Nc1nnc(SCC(=O)N2CCCC2)s1	-11%	-11	-12%
CC(C)(C)OC(=O)N1CCC[C@H]1c1nnc(SCc2ccccc2Cl)o1	-11%	4	-8%
O=C(c1ccc(F)cc1)C1CCN(C(=O)NC2CCCCC2)CC1	-8%	7	11µM*
Nc1nnc(CSCc2ccc(F)cc2)s1	22µM*	3	10µM*
COc1ccc(OC)c(NC(=O)c2cc3ccccc3o2)c1	?	8	?
CCOc1ccc2nc(NC(=O)CS(=O)(=O)c3ccccc3)sc2c1	-25%	6	-4%
COc1ccc(CCNC(=O)Cn2cccc2C(=O)c2ccccc2C)cc1OC	-6%	-14	-3%
CN(C(=O)CSc1nc2c(c(=O)[nH]1)CCC2)c1ccccc1	.	.	-12%
CN(C)c1ccc(CN(C(=O)c2ccco2)C2CCS(=O)(=O)C2)cc1 (stereo not given)	-11%	6	7.1µM*
CCN(Cc1ccccc1)c1ccc(/C=C(\C#N)c2ccccn2)cc1	.	0	14µM*
COc1cccc(NC(=S)/C(=C(\[O-])c2ccc([N+](=O)[O-])cc2)[n+]2ccccc2)c1	.	.	13µM*
CCN1CCCC1Cn1c(-c2ccccc2)nc2c(N(CCOC)CCOC)nc(C)nc21 (stereo not given)	-25%	.	?
CCCCOC(=O)c1c(N)n(-c2ccc(OC)cc2OC)c2nc3ccccc3nc12	.	-5	.
Cc1cc(C(F)(F)F)nn2cnnc12	.	.	1%
O=c1[nH]c(SCc2cccc(F)c2)nc2c1CCCC2	7.1µM*	.	-10%
Cc1ccccc1S(=O)(=O)/N=C(/c1ccccc1)N1CCOCC1	.	.	2%
Cc1cc2cc(CNC(=S)NC3CCCCC3)ccc2n1C	.	.	5%
CCOC(=O)CSc1nc(-c2ccccn2)ncc1OC	.	.	5%
O=C(C1CCN(c2nnnn2-c2ccccc2)CC1)N1CCN(c2ccccc2)CC1	-3%	-5	10µM*
NS(=O)(=O)c1ccc(Nc2nc(-c3ccc4ccccc4c3)cs2)cc1	-20%	-4	-13%
CN(Cc1ccco1)C(=O)C(Cc1ccccc1)NS(=O)(=O)c1ccc2c(c1)CCC(=O)N2 (stereo not given)	-6%	-2	25µM*
SMILES	HPGD inh	IMPase cell inh	ALDH1A1 inh
CC(=N)C1=C(O)CC(C)(C)CC1=O	-7%	4	?
COc1ccc(N2C(=O)[C@H]3CCC=C[C@H]3[C@@H]2c2ccccc2Br)cc1	-20%	.	7.1µM*
N#C[C@H](c1ccccc1)N1CCCN([C@@H](C#N)c2ccccc2)C1c1ccccc1O (stereo not given in full)	-1%	.	2%[13.5 µM]
c1ccc(CSc2ncccn2)cc1	-21%	11	-7%
CC(=O)c1ccc(N2CCN(C(C)C(=O)NC3CCCc4ccccc43)CC2)cc1 (stereo not given)	-9%	8	0%
O=[N+]([O-])c1cc(S(=O)(=O)Nc2ccccc2)ccc1N1CCN(c2ccc(O)cc2)CC1	-20%	.	32µM*
Clc1ccc(Cl)c2sc(N3CCCC3)nc12	?	9	10µM*
COc1cccc(C2CC(c3cccs3)=NN2C(=O)CSC2=NN3CCCC(=O)N=C3S2)c1OC (stereo not given)	-21%	1	?
COc1ccc(C2C(C(=O)N3CCC(C)CC3)c3ccccc3C(=O)N2C)cc1 (stereo not given)	-6%	-15	-5%
CC(Cc1cccs1)NC(=O)Nc1ccc([N+](=O)[O-])cc1 (stereo not given)	.	.	-2%
COc1ccc(CN(C)CC(=O)Nc2cc(OC)c([N+](=O)[O-])cc2C)c(OC)c1	-7%	9	4%
Cc1ccc(-n2nc(C)c3c2OC(N)=C(C#N)C3c2ccc(F)cc2)cc1 (stereo not given)	-4%	-2	4%
CC(C)(C)NS(=O)(=O)c1ccc2nc(NC(=O)Cc3cccs3)sc2c1	-15%	1	1%
O=C(Cc1c(F)cccc1Cl)N(Cc1ccccc1)c1ccccn1	.	.	6%
COc1ccc(C=O)cc1COc1ccc(Cl)cc1[N+](=O)[O-]	0%	0	2%
Cc1cc(=O)cc(C)n1-c1ccc(Cl)cc1	.	.	5%

Source: PubChem BioAssay
